# Hits are enriched below; roughly 10% of the tested compounds scored in any of these assays.
# BAZ2B block: qHTS Assay for Inhibitors of BAZ2B | Bromodomain adjacent to zinc finger domain protein 2B (Homo sapiens), Q9UIF8 | AlphaScreen BAZ2B-H3K14Ac peptide displacement | Potency, µM (top dose mostly 114 µM), without a hit: top-dose activity change, negative = inhibition, most hits filed as inhibitors | 4.4% of 360,000 active | AID 504333, 2011; further: on the % scale 0 is the no-effect control and ±100 the full control effect; nearly all actives have a fitted effect of over 60% in size
#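 AlphaScreen displacement: compounds (up to 110uM) incubated 30 min at room temperature with a preformed 50 nM BAZ2B/50 nM biotinylated H3K14Ac peptide complex in PBS pH 7.4 with Tween-20. Donor and acceptor beads at 10 ug/mL final added, 20 min light-protected before reading.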
# HP1b binding inh: HTS for Inhibitors of HP1-beta Chromodomain Interactions with Methylated Histone Tails; AlphaScreen HP1-beta / biotin-H3K9me3 peptide binding; Potency, µM (titrated, usually from 114 µM), for inactives: top-dose activity change, negative = inhibition, usual class: inhibitors; 0.56% of 390,000 active; further: nearly all actives have a fitted effect of over 70% in size
# Target sequence (P83916 whole entry, looked up): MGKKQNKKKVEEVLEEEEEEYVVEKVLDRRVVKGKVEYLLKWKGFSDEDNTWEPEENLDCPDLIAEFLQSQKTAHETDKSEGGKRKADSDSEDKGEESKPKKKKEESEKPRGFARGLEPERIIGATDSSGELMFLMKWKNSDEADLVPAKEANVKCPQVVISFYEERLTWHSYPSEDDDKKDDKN
#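 HP1-beta protein (50 nM final) preincubated 30 min at room temperature with biotinylated H3(1-18)K9me3 peptide (50 nM) in PBS pH 7.4, 0.01% Tween-20, then compound added for 30 min. AlphaScreen streptavidin donor/nickel chelate acceptor beads (10 ug/mL final), 30 min dark, luminescence read.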
# G9a block: qHTS Assay for Inhibitors of Histone Lysine Methyltransferase G9a. Histone-lysine N-methyltransferase EHMT2 (Homo sapiens), Q96KQ7. G9a H3K9 monomethylation, AlphaScreen, 2 h. Potency, µM (series often up to 102 µM), without a hit: at the highest dose activity, negative = inhibition, actives largely listed as inhibitors. 8.8% of 350,000 active; further: on the % scale 0 is the no-effect control and ±100 the full control effect; nearly all actives have a fitted effect of over 75% in size
# Target sequence (Q96KQ7 913-1193 limits assumed): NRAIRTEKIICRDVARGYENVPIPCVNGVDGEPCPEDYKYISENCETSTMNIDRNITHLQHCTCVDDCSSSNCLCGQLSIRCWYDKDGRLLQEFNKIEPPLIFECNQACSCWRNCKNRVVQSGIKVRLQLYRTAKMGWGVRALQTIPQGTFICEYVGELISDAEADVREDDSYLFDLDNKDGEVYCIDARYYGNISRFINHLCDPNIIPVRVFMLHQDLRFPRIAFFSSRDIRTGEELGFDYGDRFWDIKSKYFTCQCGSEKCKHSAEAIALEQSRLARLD
#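 Methyltransferase reactions run at room temperature for 2 h (20 nM enzyme, 500 nM biotin-H3K9 peptide, 20 uM SAM) after a 15 min compound preincubation; product detected by AlphaScreen beads and anti-H3K9me1 antibody.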
# JMJD2A Tudor: qHTS Assay for Inhibitors of JMJD2A-Tudor Domain | Lysine-specific demethylase 4A (Homo sapiens), O75164 | AlphaScreen JMJD2A-Tudor / H3K4me3 peptide binding | Potency, µM (titrated, usually from 114 µM), inactives show at the highest dose activity change, negative = inhibition, hits mostly inhibitors | 4.4% of 390,000 active | AID 504339, 2011; further: on the % scale 0 is the no-effect control and ±100 the full control effect; nearly all actives have a fitted effect of over 50% in size
# GLS inh: qHTS for Inhibitors of Glutaminase (GLS); Potency, µM (series often up to 45.5 µM), for the others: at the top dose activity change, negative = inhibition, actives largely listed as inhibitors; 0.21% of 410,000 active; GLS enzymatic activity, qHTS titration; Glutaminase kidney isoform, mitochondrial (Homo sapiens), O94925; further: on the % scale 0 is the no-effect control and ±100 the full control effect
#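 Glutamate formation by hKGA was monitored fluorometrically using coupled glutamate oxidase, HRP and Amplex Red. Substrate was added as 1 mM L-glutamine solution; incubation was 30 min at RT after an initial read.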
# Active calls of the source: *; ? = inconclusive; · = no result given; ! = a repeat was not active; [ ] = remark or other dose. The call rests on the fitted dose curve; in most records, active means well fitted curve in the direction sought with a large enough effect; inconclusive means small, poorly fitted or top-dose-only effect, or another doubt; inactive means no such curve, though single readings can be large; an effect the other way counts as inactive or inconclusive. Potency means the concentration at half of the fitted maximal effect.
SMILES,BAZ2B block,HP1b binding inh,G9a block,JMJD2A Tudor,GLS inh
O=C(CN1CCN(S(=O)(=O)c2ccccc2)CC1)NC(=O)NCc1ccccc1,-8%,25%,24%[12.7 µM],-5%,-3%
COc1ccc(NC(=O)C2CCCN2S(=O)(=O)c2cccc3nsnc23)c(OC)c1 (stereo unspecified),-4%,17%,-5%,-17%,-5%
COc1cccc(C(C2C(=O)CC(C)(C)CC2=O)C2C(=O)CC(C)(C)CC2=O)c1,-2%,61%,79µM*,-6%,18%
S=C(NCCc1ccccc1)Nc1ccccn1,-24%,?,1.4µM*,-13%,12%
CSc1ccc(C2C(C#N)=C(N)Oc3cc4c(cc32)OCO4)cc1 (stereo unspecified),-39%,6%,-27%[59 µM],?,20%
CCCc1nc(N2CCN(S(=O)(=O)c3ccc(Cl)cc3)CC2)c2c(C)c(C)sc2n1,0%,18%,-14%,-11%,-15%
Cc1cccc(-c2cc3nc4c(c(N5CCOCC5)n3n2)CCCC4)c1,42%,108%,-28%[59 µM],10%,9%
COc1cccc(-n2c(CN3CCN(c4ccccn4)CC3)nc3ccc([N+](=O)[O-])cc3c2=O)c1,56µM*,-7%[57 µM],28µM*,-32%,-20%
CCN(CC(=O)Nc1cc(Cl)ccc1C)C(=O)CCOc1ccccc1C,10%,28%,37%,-4%,-4%
O=C(NC(NC(=S)Nc1c(Cl)cccc1Cl)C(Cl)(Cl)Cl)OCc1ccccc1 (stereo unspecified),-23%,10%,3.2µM*,-17%,5%
O=C(Nc1c(C(=O)O)[nH]c2ccc(F)cc12)c1cccc(C(F)(F)F)c1,-38%,?,?,79µM*,-15%
CCN(Cc1ccccc1)c1ccc(/C=N/N=C(N)N)cc1,?,?,?,35µM*,13%
O=C(NCCc1ccccc1)C1COc2ccccc2O1 (stereo unspecified),-9%,26%,10%,-4%,-2%
Cc1c(NC(=S)NC(NC(=O)C(C)(C)C)C(Cl)(Cl)Cl)c(=O)n(-c2ccccc2)n1C (stereo unspecified),0%,48%,?,-1%,13%
N#Cc1cc2c(=O)n3ccccc3nc2n(Cc2cccnc2)c1=O,·,27%,·,-6%,1%
C=C[C@@H]1c2cc(C)ccc2N(S(=O)(=O)c2ccc(C)cc2)[C@H](c2ccccc2)C1(C#N)C#N,51%,27%,67%[2.33 µM],-24%,5%
CCOc1cc(C2CC(=O)N3CN(C4CCCCC4)CSC3=C2C#N)ccc1O (stereo unspecified),-25%,?,2.2µM*,79µM*,14%
CC(C)OC(=O)N(C)C[C@@H]1OCc2cn(nn2)CCCC(=O)N([C@H](C)CO)C[C@H]1C,·,·,·,·,7%
CCOCCOC(=O)C1=C(C)Nc2ccc(C)cc2S1,?,-43%,16µM*,14µM*,9%
Nc1[nH]n(-c2ccccc2)c(=O)c1N=Nc1ccc2c(c1)OCO2,4µM*,?,-110%[59 µM],10µM*,18%
Cc1ccc2nc(-c3ccccn3)c(Nc3ccc(F)cc3)n2c1,5.6µM*,26%,12%[59 µM],?,0%
CC1CCN(CC(O)COC2CC(C)CC(C)(C)C2)CC1 (stereo unspecified),·,64%,·,6%,-5%
Cc1ccc(CNc2ccc3c(c2)ncn3C(C)(C)C)cc1,35µM*,-11%,7.1µM*,-21%[11.4 µM],0%
Cc1ccc(C)n1C1CCS(=O)(=O)C1 (stereo unspecified),-7%,10%,56µM*,-5%,-4%
Cc1cc(C)n(-c2ccc(C(=O)Nc3ccc4c(c3)OCO4)cc2)n1,-22%,1%,-14%,-13%,-2%
SMILES,BAZ2B block,HP1b binding inh,G9a block,JMJD2A Tudor,GLS inh
Cc1ccc(NC(=O)c2ccc(Cl)c(N3C(=O)C=CC3=O)c2)cc1,22µM*,?,-40%[0.501 µM],7.9µM*,-9%
COc1cc(OC)c2c(-c3cccc(-c4ccc(OC)c(F)c4)c3)cc(=O)oc2c1,·,32%,-1%[59 µM],-17%,0%
COc1cc(-c2nc3nc[nH]n3c2Nc2ccc(C(C)C)cc2)ccc1O,-39%,?,8.9µM*,?,?
COC(=O)c1c(NC(=O)C2(C)Cc3ccccc3C(=O)O2)sc2c1CCCC2 (stereo unspecified),-29%,?,20µM*,-20%,4%
O=[N+]([O-])c1ccc(Nc2cccc(F)c2)nc1,-20%,31%,50µM*,-11%,3%
CC(C)C[C@H](NC(=O)c1nc[nH]c1C(=O)NCCCCCN)C(=O)OCc1ccccc1,·,13%,·,79µM*,2%
CCO[C@H]1OC(C(=O)N2CCN(Cc3ccc4c(c3)OCO4)CC2)=C[C@@H](c2cn(C(C)=O)c3ccccc23)[C@@H]1CCCO,-39%,4%,-4%[59 µM],?,5%
COc1ccc(C(=O)NNC(=O)C2CCCO2)cc1 (stereo unspecified),0%,-12%,17%[59 µM],-7%[11.4 µM],66%
CCOc1ccc2nc(NC(=O)CSc3nc4c(c(=O)n(C)c(=O)n4C)n3C(C)C)sc2c1,-3%,17%,-24%[59 µM],-15%,0%
Cc1cccc(/C=N/n2c(-c3ccncc3)n[nH]c2=S)c1,-8%,-37%,1µM*,2.8µM*,?
Cc1cc(NS(=O)(=O)c2ccc(NC(=O)CSc3nc4ncc(Cl)cc4[nH]3)cc2)nc(C)n1,-3%,35%,45µM*,-8%,1%
Nc1cc2nc[nH]c2cc1N,28µM*,41%,18µM*,50µM*,-14%
NC(=O)c1sc2nc3c(c(-c4ccco4)c2c1N)CCCC3,-19%,27%,-28%[59 µM],-24%,1%
COc1cc(/C=C2\SC(=S)N(Nc3ccccc3)C2=O)cc(OC)c1OC,22µM*,?,?,?,9%
CCOC(=O)C1CCCN(Cc2ccccc2OCC)C1 (stereo unspecified),?,?,?,5.6µM*,9%
CCOC(=O)c1cc2c(=O)n3ccccc3nc2n(Cc2ccco2)c1=NC(=O)c1ccc(C)c(C)c1,3%,25%,-3%[59 µM],6%,-7%
COc1cccc(C(=O)N2CCOCC2)c1,-8%,28%,0%,5%,1%
